NOD2-RIPK2 inh: NOD2-RIPK2 binding disruptors in cells, primary screen, fluorescence, CHO cells, BLA complementation. 360,000 tested, 0.38% active. CCF4 ratio. Receptor-interacting serine/threonine-protein kinase 2 (Homo sapiens), O43353. inhibition, % at 4.98 µM. AID 624267, 2012; in the data active = inhibition above about 21%;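 note: 0% = vehicle only and 100% = reference blocker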
TLR9-MyD88 block: inhibitors of TLR9-MyD88 association in cells, primary screen, cell-based, CHO, BLA complementation, fluorescence | Toll-like receptor 9 (Homo sapiens) + Myeloid differentiation primary response protein … | CCF4 FRET ratio | inhibition, % at 4.98 µM | 340,000 tested, 0.21% active;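 active = inhibition above the mean over all tested compounds plus 3 SD, cut at about 21% in these data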;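 note: 0% = DMSO only wells and 100% = clavulanate BLA inhibitor control wells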
TLR4 MyD88 comp: inhibitors of TLR4-MyD88 association in cells, primary screen, cell-based, HeLa CL3-4, BLA complementation, FRET ratio; AID 861, 2007; HeLa CL3-4 TLR4/MyD88 BLA complementation; 200,000 tested, 0.18% active; inhibition, % at 8.4 µM; in the data active = inhibition above about 25%;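 note: 0% = vehicle and 100% = reference inhibitor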
ABCB6 inh 2: ABCB6 transporter inhibitors, primary screen, K562-ABCB6 cells, flow cytometry, MLPCN library; ATP-binding cassette sub-family B member 6 (Homo sapiens), Q9NP58; 360,000 tested, 0.19% active; fluorescence ratio to DMSO, % at 10 µM; K562-ABCB6 porphyrin accumulation, 1 h; active compounds read low;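 active = fluorescence ratio to DMSO below 75%, the collection mean minus 3 SD; inconclusive = too few cells collected in the well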;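 note: signal is porphyrin accumulated inside mitochondria; 100% equals median channel fluorescence of DMSO control wells; lower ratio means ABCB6 inhibition with less porphyrin fluorescence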
Myeloid diff MLP: induction of myeloid progenitor differentiation, primary screen, cell-based, flow cytometry, MLPCN library; AID 624256, 2012; calls only at 10 µM; ER-HoxA9 myeloid progenitors, lysozyme-GFP differentiation; 360,000 tested, 1% active;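 active = normalized GFP-positive differentiation at or above the plate's own cutoff, the solvent-only control mean plus 3 SD; inconclusive = no clear call, values can overlap the other calls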;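 note: cells exposed to compound for four days before flow analysis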
TLR9-MyD88 cf: TLR9-MyD88 association inhibitors, retest, confirmation, cell-based, CHO, BLA complementation, fluorescence, triplicate | shares compounds with TLR9-MyD88 block | CCF4 FRET ratio | inhibition, % at 4.98 µM | 680 tested, 51% active | AID 540250, 2011;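 active = mean inhibition across three repeats above about 21% taken from the earlier screen, limit read from the data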;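 note: blue over green emission ratio reports constitutive TLR9 MyD88 association via BLA complementation; 0% = DMSO vehicle wells and 100% = clavulanate BLA inhibitor wells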
BLA counter-1: beta-lactamase reporter inhibitors in CHO cells, artefact control for TLR9-MyD88 binding inhibitor project, cell-based, fluorescence | shares compounds with TLR9-MyD88 block | CHO-BLA cells, CCF4 FRET ratio, BLA reporter | inhibition, % at 4.98 µM | 680 tested, 7% active;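 active = mean inhibition above a 50% cutoff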;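 note: counterscreen of TLR9-MyD88 hits on CMV-driven BLA in CHO-K1 cells; 0% = DMSO alone and 100% = clavulanate blocking BLA; higher means less blue over green ratio so more BLA blockade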
TLR9 CHO tox: CHO cell viability loss – luminescence, single concentration, cytotoxicity control for TLR9-MyD88 binding inhibitor project; TLR9-MyD88 CHO cells cytotoxicity; shares compounds with TLR9-MyD88 block; inhibition, % at 4.98 µM; AID 588336, 2011; 680 tested, 39% active; in the data active = inhibition above about 11%
Myeloid diff: inducers of myeloid progenitor differentiation, confirmation, cell-based, GFP/Mac1 flow cytometry, cherry pick 01. shares compounds with Myeloid diff MLP. ER-HoxA9 myeloid progenitors, GFP/Mac1 double-positive flow. calls only. 2,300 tested, 2% active. AID 651706, 2012;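 active = share of green or green-and-red cells above 9 and 9% in run 1 or 4 and 3% in run 2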
GFP autofluor: compound fluorescence in myeloid differentiation counter-screen | 2,300 tested, 7.4% active | shares compounds with Myeloid diff MLP | ER-HoxA9 myeloid progenitors, no estrogen, GFP autofluorescence flow cytometry; vehicle wells 0%, positive control 100% | fluorescence response, % (no concentration beside the values);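 active = over 5% cells positive for green fluorescent reporter, or over 2% positive for both it and APC stain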;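 note: range taken on the double positive population between DMSO and positive control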
NOD2 RIPK2 conf: NOD2-RIPK2 binding disruptors, retest, confirmation, fluorescence, CHO cells, BLA complementation, triplicate | CCF4 FRET | 1,200 tested, 70% active | inhibition, % at 4.98 µM | shares compounds with NOD2-RIPK2 inh;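 active = mean inhibition across replicates above a set limit taken from the earlier primary screen, cut at about 21% in these data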;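 note: 0% = DMSO-only wells and the high end = clavulanate BLA-blocked wells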
BLA counter-2: counter-screen for NOD2-RIPK2 interaction inhibitors: BLA reporter; shares compounds with NOD2-RIPK2 inh; CHO BLA reporter, CCF4 FRET ratio, counterscreen; inhibition, % at 4.98 µM; 1,200 tested, 57% active; AID 624371;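 active = mean inhibition above the low-control mean inhibition plus three low-control SD, cut at about 11% in these data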;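 note: 0% = DMSO only wells and 100% = clavulanate high control wells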
* marks the source's active call; other numbers are inactive results; i = inactive; ? = inconclusive; / = no result shown; + = active, no number. A selection: hits, their analogues and other compounds. The true share with any hit is near 1.7%.

SMILES	NOD2-RIPK2 inh	TLR9-MyD88 block	TLR4 MyD88 comp	ABCB6 inh 2	Myeloid diff MLP	TLR9-MyD88 cf	BLA counter-1	TLR9 CHO tox	NOD2 RIPK2 conf	BLA counter-2	others
COc1ccc(NC(=O)/C(Cl)=C(/Cl)S(=O)Cc2ccccc2)cn1 (centres undefined)	92*	43*	9	25*	?	49*	32	99*	92*	30*
Cc1ccccc1C(=O)Nc1nnc(CC(=O)N/N=C/c2ccncc2)s1	-3	/	/	102	i	/	/	/	/	/
Nc1ccc(C(=O)NCCCCCCNC(=O)c2ccc(N)cc2)cc1	-9	5	/	97	i	/	/	/	/	/
O=C(Nc1ccccc1)C1=C(c2ccccc2)S(=O)(=O)CCS1(=O)=O	50*	22*	11	97	?	19	1	97*	60*	12*
c1coc(CNc2c3c(nc4ncnn24)CCCC3)c1	0	-1	9	96	i	/	/	/	/	/
CCCCCCSc1cc(-c2nc3cnccn3c2NCCCC)ccc1OC	44*	41*	/	119	i	26*	29	14*	40*	52*
N#C/C(=C\c1ccc(Sc2ccc(Cl)cc2)o1)c1nc2ccccc2[nH]1	34*	34*	21	107	i	19	24	2	39*	43*
CCc1nc2ccc(C(=O)NCCc3ccc(OC)c(OC)c3)cc2nc1CC	4	-6	/	95	i	/	/	/	/	/
CC(=O)Oc1ccc(-c2cc3c(OC(C)=O)cc(OC(C)=O)cc3oc2=O)cc1	41*	37*	/	100	i	23*	26	3	53*	57*
Nc1ccc(C#Cc2ccc3c(=O)c4ccccc4oc3c2)cc1	67*	74*	/	115	i	64*	70*	4	78*	84*	Myeloid diff=+;GFP autofluor=0
CC1CCN(S(=O)(=O)c2ccc(NC(=O)C3CCN(C(=O)c4ccco4)CC3)cc2)CC1	2	-7	/	104	i	/	/	/	/	/
CCOc1ccc(OCc2ccc(C(=O)N3CCCC3)o2)cc1	-8	-4	8	99	i	/	/	/	/	/
CC(=NNc1nc2ccccc2o1)c1ncccn1	27*	26*	/	93	?	20	10	99*	34*	30*
Cc1ccc(C)c(-n2sc3ccc(F)cc3c2=O)c1	26*	31*	/	98	i	7	2	43*	33*	15*
COc1ccc(N(Cc2cc3cccc(C)c3[nH]c2=O)S(=O)(=O)c2ccc(Cl)cc2)cc1	10	2	/	96	?	/	/	/	/	/
COc1cc(OC)nc(-n2ncc(Br)c(Br)c2=O)n1	50*	23*	7	82	?	27*	22	100*	60*	10
CCc1cccc(NC(=O)c2cc(OC)c(OC)c(OC)c2)c1	-5	0	4	99	i	/	/	/	/	/
O=C(Sc1cccc2cccnc12)c1ccccc1Br	39*	24*	/	99	/	22*	15	98*	41*	17*
COc1ccc(CC(=O)N2CCCc3ccccc32)cc1OC	2	-8	-1	93	i	/	/	/	/	/
O=C1Nc2ccc(Br)cc2C12NNc1ccccc1O2 (centres undefined)	36*	33*	21	892	+	26*	21	0	35*	47*
COc1ccc(-c2cc3ccc(O)cc3oc2=O)cc1	39*	21*	/	108	?	17	26	1	43*	52*
O=c1c(Br)ccc(Br)cc1Br	85*	66*	/	19*	?	68*	39	98*	101*	48*
CCCCC1(CC(=O)OC)C(=O)N(c2ccccc2)N(c2ccccc2)C1=O	-1	7	-6	100	i	/	/	/	/	/
CC1=NN(c2ccccc2C)C(=O)C1	-7	-1	/	102	i	/	/	/	/	/	Myeloid diff=i;GFP autofluor=0
COc1cc(/C=C/C(=O)O)ccc1OS(=O)(=O)c1c(C)cc(C)cc1C	-2	-4	/	97	i	/	/	/	/	/
SMILES	NOD2-RIPK2 inh	TLR9-MyD88 block	TLR4 MyD88 comp	ABCB6 inh 2	Myeloid diff MLP	TLR9-MyD88 cf	BLA counter-1	TLR9 CHO tox	NOD2 RIPK2 conf	BLA counter-2	others
CC(O)CN(CC(C)O)c1ccc2c(c1)Cc1cc([N+](=O)[O-])ccc1-2 (centres undefined)	60*	53*	/	181	+	44*	45	5	22*	70*
COc1ccc(OC)c(N=c2oc3cc(O)ccc3cc2C(N)=O)c1	-26	-31	-3	96	?	/	/	/	/	/
CC(C)CNC(=O)COC(=O)c1c2c(nc3ccccc13)/C(=C\c1cccs1)CC2	47*	30*	/	110	i	46*	54*	12*	70*	77*
COc1ccc2c(c1)CCC(C)N2S(=O)(=O)c1ccc(C2CNC(=O)C2)cc1 (centres undefined)	0	4	4	101	/	/	/	/	/	/	Myeloid diff=i;GFP autofluor=0
CCNC(=O)N(C)c1c(CC)nc2ccc(C(=O)N3CCN(C(C)=O)CC3)cn12	-2	/	/	100	i	/	/	/	/	/
CCCCCN(C(=O)CCC(=O)OC(C)C(=O)NC1CCCCC1)c1c(N)n(CCCC)c(=O)[nH]c1=O (centres undefined)	2	-3	/	96	i	/	/	/	/	/

Source: PubChem
